# CF NFkB block: inhibitors of cystic fibrosis induced NF-kB | KKLEB NF-kB-GFP reporter, PAF-induced, GFP fluorescence overnight | inhibition, % at 5 µM | hit rate 0.86% among 360,000;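 active = at least 50% inhibition at 5 µM, scaled per plate between neutral and stimulator controls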;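 note: PAF is a Pseudomonas aeruginosa culture filtrate used as stimulus; plate controls were PAF-stimulated DMSO wells for no effect and unstimulated DMSO wells for full effect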
# Peg3 prom inh: reduces Peg3 promoter-driven luciferase expression in HeLa; HeLa PEG-Prom luciferase reporter, luminescence, overnight; inhibition, % at 20 µM; hit rate 1.7% among 360,000; AID 588405;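 active = inhibition of at least 50% at 20 µM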
# TWEAK-Fn14 inh: TWEAK-Fn14 signaling inhibition | TWEAK-stimulated Fn14 reporter cells, luciferase luminescence, 8 h | inhibition, % at 10 µM | hit rate 2% among 360,000; in the data active = inhibition above about 50%
# KKLEB tox: counter-screen for CF NF-kB inhibitors: cytotoxicity | KKLEB CF airway cells viability, ATPlite luminescence, overnight; active compounds read low; cells stimulated with P. aeruginosa culture filtrate | activity change (cytotoxicity), % at 5 µM | hit rate 0.36% among 360,000 | AID 602141;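 active = corrected activity change at or below -50% at 5 µM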
# TROY signal inh: TROY signaling inhibition | inhibition, % at 10 µM | hit rate 0.98% among 360,000 | AID 1347056 | Q293 LMP1-TROYcd NF-kB luciferase reporter, 4 h;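 active = compounds whose plate-normalised and pattern-corrected inhibition of the luciferase reporter signal at the single screening dose is 50% or more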
# HIF-2a inh: inhibitors of HIF-2a; AID 624352; inhibition, % at 18.8 µM; 786-0 RCC cells HIF-2a reporter, luciferase luminescence, overnight; hit rate 0.72% among 360,000;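 active = inhibition of the luminescence signal of 40% or more relative to plate controls, in a single-dose primary screen at 18.75 µM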
# The depositor's hits bear a star; . = no result given. A selection: hits, their analogues and other compounds. The true share with any hit is near 4%.
SMILES,CF NFkB block,Peg3 prom inh,TWEAK-Fn14 inh,KKLEB tox,TROY signal inh,HIF-2a inh
COc1ccc(-c2ccc(C(=O)Nc3cccc(F)c3)c3occc23)c(C)c1,-60,-393,50,0,58*,-276
O=C(NCc1cccc(C(F)(F)F)c1)c1[nH]c(C(F)(F)F)nc1-c1ccccc1,20,34,9,2,48,-4
C[C@H](O)[C@@H]1CN2CCc3c([nH]c4ccccc34)[C@@H]2C[C@@H]1N(C)C(=O)Nc1cccc2ccccc12,0,3,34,-12,28,6
Cc1c(NC(=O)c2cccc(NC(=O)COc3ccccc3C#N)c2)c(=O)n(-c2ccccc2)n1C,-23,0,-12,-5,-59,45*
CC(=O)c1ccc(Nc2nc(-c3sc(C)nc3C)cs2)cc1,-46,55*,56*,-14,17,-71
Cc1ccc(C2=C/C(=C/c3cccs3)C(=O)O2)cc1,-6,-53,53*,0,-32,-124
O=C(/C=C/[C@H]1O[C@@H](n2ccc(=O)[nH]c2=O)[C@H](O)[C@@H]1O)NCCN1CCCCC1,-35,4,7,7,10,5
O=S(=O)(Nc1c(O)ccc2ccccc12)c1ccccc1,2,-38,32,-2,-1,0
COc1ccccc1C(=O)Nc1ccccc1N1CCOCC1,0,4,-4,-5,-20,-10
CCN(CC)c1ccc(-c2sc(Nc3ccccc3)n[n+]2-c2ccc(F)cc2)cc1,-36,-18,16,14,13,-7
Cc1ccnc(NC(=O)c2ccc3c(c2)NC(=O)C(C)S3)c1 (configuration not stated),14,-134,67*,-15,44,-83
COc1ccc2c(c1OC)C(=O)N1c3ccccc3C(=O)N(c3ccc(F)cc3)C21 (configuration not stated),32,46,12,-4,10,-5
COc1ccc2oc(C(=O)OCC(=O)N3CC(C)OC(C)C3)c(C)c2c1 (configuration not stated),13,0,-14,1,5,-1
C=CCNc1ccc(N2C(=O)CCCC2=O)cc1[N+](=O)[O-],-15,0,74*,4,13,13
CC(C(=O)N1CCOCC1)c1ccc([N+](=O)[O-])cc1 (configuration not stated),4,2,18,-5,5,26
CC(C)C[C@@H](CN1CCC[C@@H]1CN1C(=S)NC[C@@H]1Cc1ccc(O)cc1)N1C[C@H](Cc2ccc(O)cc2)N(CCc2ccccc2)C1=S,37,78*,10,-11,11,-22
COc1ccccc1Cc1c(C2CCCCC2)nc2ccc(C)cn12,1,74*,-4,0,-19,-54
Cc1ccc(OCC(=O)N2CCN(c3nnc(-c4ccc(C)cc4)c4ccccc34)CC2)cc1,14,28,51*,10,59*,10
O=[N+]([O-])c1cccnc1N1CCN(Cc2ccc3c(c2)OCO3)CC1,4,-47,-5,0,5,-19
O=C(CSc1ccc(-c2ccc(Cl)cc2)nn1)Nc1ccc2c(c1)OCCO2,-22,-75,29,8,62*,-39
COc1ccc(NC(=O)c2cc(-c3ccncc3)nc3ccc(Br)cc23)cc1OC,-12,94*,17,-11,15,12
Cc1ccccc1CS(=O)(=O)CC(O)CN1CCCC1=O (configuration not stated),-10,4,2,8,-5,13
COc1ccc(S(=O)(=O)N(Cc2ccccc2)c2ccccc2C(=O)N2CCOCC2)cc1,2,10,94*,-2,5,2
CC1CCN(C(=O)c2ccc(NC3=C(Cl)C(=O)N(Cc4ccccc4)C3=O)cc2)CC1,12,40,9,-4,20,-2
COCCn1c(SCC(=O)NNC(=O)c2ccccc2)nc2ccccc2c1=O,-8,1,1,-3,80*,19
SMILES,CF NFkB block,Peg3 prom inh,TWEAK-Fn14 inh,KKLEB tox,TROY signal inh,HIF-2a inh
Cc1nn(-c2nc3ccccc3[nH]2)c(N)c1-c1ccccc1,-6,-385,68*,-11,-72,-239
CN(C)S(=O)(=O)N1CCN(S(=O)(=O)c2ccc3ccccc3c2)CC1,3,26,-6,5,-7,7
Cc1cc(Br)cn2c(Cc3cccc(Cl)c3)c(-c3ccco3)nc12,.,.,68*,.,3,-94
Cc1ccsc1/C=N\NC(=O)c1n[nH]c2c1CCC2,16,44,81*,-15,41,36
CC(C)=CCc1c2c(c3occ(-c4ccc(O)cc4)c(=O)c3c1O)C=CC(C)(C)O2,-3,-22,17,9,-12,7
CC1=C(C(=O)N2CCN(C(=O)c3ccco3)CC2)C2(CCC(C)CC2)OC1=O (configuration not stated),4,3,-12,-2,-10,14
CCOC(=O)c1cnc2ccc(Cl)cc2c1NCCN(C)C,-12,59*,-22,10,-15,3
COc1ccccc1/C=C1\SC(=S)N(CCC(=O)N2CCN(C)CC2)C1=O,-12,7,3,0,-10,11
COc1c(Br)cc([N+](=O)[O-])c(OC)c1C(=O)NC(=O)Nc1c(Cl)cccc1Cl,8,13,0,16,0,12
CSc1ncnc2c1ncn2CCCNC1CCN(Cc2ccccc2)CC1,-10,9,-25,-2,-7,-10
COC(=O)C1=C(C)N(Cc2ccc(C)cc2)C(=O)/C1=C\c1ccc(O)c(OC)c1,-28,11,23,-4,-7,18
O=[N+]([O-])c1cc(Cl)ccc1Sc1ccccn1,-8,-7,-3,2,-2,0
Cc1ccc2nc(NC(=O)C3CCN(S(=O)(=O)c4cccc5nsnc45)CC3)sc2c1,17,-6,92*,-6,42,-27
O=c1oc(Nc2ccc(F)cc2)nc2ccccc12,-3,-95,58*,-15,6,-135
Cc1c(C(=O)NCCCN2CCCC2=O)oc2ccc(S(=O)(=O)N3CCOCC3)cc12,-4,9,12,-6,9,4
O=C(N/N=C/c1ccc2ncccc2c1)c1ccco1,8,3,70*,-10,51*,15

# Screens deposited in PubChem BioAssay by Sanford-Burnham Center for Chemical Genomics.
